From the supplement of paper PMC10849652
Targets with a hit are over-represented here; the source holds about 7,900 in all. About 0.6% of all pairs of compound and target were hits. Unmarked numbers belong to inactive results.

Assays:
Experiment in all cases: log2 fold change, soluble protein after heating vs DMSO (PISA); higher = thermal stabilisation; K562 cells, 10 uM, 30 min; active = over 0.2 and 3.5 SD of the protein, either way, in both replicates (recomputed)
[1] = compound: CS(=O)(=O)c1ccc(-c2cnc(N)c(C(=O)Nc3ccccc3)n2)cc1
Procedure, shortened: (§1)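 K562 cells (2×10^6 cells/mL) were treated with 10 μM compound for 30 min, and aliquots were heated for 3 min over 48°C-58°C. Pooled aliquots were extracted in PBS with 0.5% NP-40 at 4°C, and the supernatant after 21,000xg for 90 min was measured by TMTpro 16plex LC-MS/MS with channel sums equalised. Reported thermal stability, relative to control samples and from duplicates, is a log2 fold change.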

crizotinib = compound: C[C@@H](Oc1cc(-c2cnn(C3CCNCC3)c2)cnc1N)c1c(Cl)ccc(F)c1Cl [crizotinib]
Procedure, shortened: as §1

[2] = compound: C[C@@H]1COCCN1C2=NC(=NC(=C2)C3(CC3)S(=O)(=O)C)C4=C5C=CNC5=CC=C4
Procedure, shortened: as §1

[3] = compound: C[C@H](C1=CC=C(C=C1)C(=O)NC2=C3C=CNC3=NC=C2)N
Procedure, shortened: as §1

duvelisib = compound: C[C@H](Nc1ncnc2nc[nH]c12)c1cc2cccc(Cl)c2c(=O)n1-c1ccccc1 [duvelisib]
Procedure, shortened: as §1

gandotinib = compound: Cc1cc(Nc2cc(CN3CCOCC3)c3nc(C)c(Cc4ccc(Cl)cc4F)n3n2)n[nH]1 [gandotinib]
Procedure, shortened: as §1

tozasertib = compound: Cc1cc(Nc2cc(N3CCN(C)CC3)nc(Sc3ccc(NC(=O)C4CC4)cc3)n2)n[nH]1 [tozasertib]
Procedure, shortened: as §1

[4] = compound: Cc1cc(SCc2sc(-c3ccc(C(F)(F)F)cc3)nc2C)ccc1OCC(=O)O
Procedure, shortened: as §1

doramapimod = compound: Cc1ccc(-n2nc(C(C)(C)C)cc2NC(=O)Nc2ccc(OCCN3CCOCC3)c3ccccc23)cc1 [doramapimod]
Procedure, shortened: as §1

ispinesib = compound: Cc1ccc(C(=O)N(CCCN)[C@@H](c2nc3cc(Cl)ccc3c(=O)n2Cc2ccccc2)C(C)C)cc1 [ispinesib]
Procedure, shortened: as §1

Sequence of UniProt Q9BWT6 (Q9BWT6 whole entry, looked up): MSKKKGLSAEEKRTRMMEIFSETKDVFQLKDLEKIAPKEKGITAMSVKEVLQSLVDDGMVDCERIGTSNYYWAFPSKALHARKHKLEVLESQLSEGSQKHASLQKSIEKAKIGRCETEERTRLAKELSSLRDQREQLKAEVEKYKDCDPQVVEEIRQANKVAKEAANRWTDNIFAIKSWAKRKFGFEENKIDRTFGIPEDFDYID
Sequence of UniProt Q9UK23 (Q9UK23 whole entry, looked up): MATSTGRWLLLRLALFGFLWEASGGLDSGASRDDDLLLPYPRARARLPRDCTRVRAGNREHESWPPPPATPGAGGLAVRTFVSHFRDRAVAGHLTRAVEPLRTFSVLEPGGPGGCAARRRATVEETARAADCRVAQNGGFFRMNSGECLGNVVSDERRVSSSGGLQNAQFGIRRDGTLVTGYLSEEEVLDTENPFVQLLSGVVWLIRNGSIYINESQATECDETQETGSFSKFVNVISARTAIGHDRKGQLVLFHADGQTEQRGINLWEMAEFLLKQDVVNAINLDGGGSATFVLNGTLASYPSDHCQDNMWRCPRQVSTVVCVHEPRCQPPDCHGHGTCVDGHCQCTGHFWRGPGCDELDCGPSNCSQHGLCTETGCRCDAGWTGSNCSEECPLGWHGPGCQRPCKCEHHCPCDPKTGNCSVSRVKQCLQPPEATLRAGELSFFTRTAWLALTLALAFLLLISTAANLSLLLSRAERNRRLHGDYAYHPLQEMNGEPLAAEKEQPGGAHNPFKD
Sequence of UniProt O00567 (O00567 whole entry, looked up): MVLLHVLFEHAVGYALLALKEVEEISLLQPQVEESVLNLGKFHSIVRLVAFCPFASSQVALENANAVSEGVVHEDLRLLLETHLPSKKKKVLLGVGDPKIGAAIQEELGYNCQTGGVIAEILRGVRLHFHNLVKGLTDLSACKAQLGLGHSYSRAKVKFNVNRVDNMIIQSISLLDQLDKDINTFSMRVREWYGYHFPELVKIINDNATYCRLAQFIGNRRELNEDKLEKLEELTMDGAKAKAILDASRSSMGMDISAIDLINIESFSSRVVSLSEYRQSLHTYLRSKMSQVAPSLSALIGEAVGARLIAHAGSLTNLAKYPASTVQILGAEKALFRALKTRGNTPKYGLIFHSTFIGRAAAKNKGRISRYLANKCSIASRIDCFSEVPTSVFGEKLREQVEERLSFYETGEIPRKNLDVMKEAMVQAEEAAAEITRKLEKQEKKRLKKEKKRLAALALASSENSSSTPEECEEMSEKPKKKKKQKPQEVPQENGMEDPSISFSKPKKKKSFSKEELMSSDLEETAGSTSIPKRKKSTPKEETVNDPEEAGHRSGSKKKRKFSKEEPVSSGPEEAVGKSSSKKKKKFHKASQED
Sequence of UniProt Q12968 (Q12968 whole entry, looked up): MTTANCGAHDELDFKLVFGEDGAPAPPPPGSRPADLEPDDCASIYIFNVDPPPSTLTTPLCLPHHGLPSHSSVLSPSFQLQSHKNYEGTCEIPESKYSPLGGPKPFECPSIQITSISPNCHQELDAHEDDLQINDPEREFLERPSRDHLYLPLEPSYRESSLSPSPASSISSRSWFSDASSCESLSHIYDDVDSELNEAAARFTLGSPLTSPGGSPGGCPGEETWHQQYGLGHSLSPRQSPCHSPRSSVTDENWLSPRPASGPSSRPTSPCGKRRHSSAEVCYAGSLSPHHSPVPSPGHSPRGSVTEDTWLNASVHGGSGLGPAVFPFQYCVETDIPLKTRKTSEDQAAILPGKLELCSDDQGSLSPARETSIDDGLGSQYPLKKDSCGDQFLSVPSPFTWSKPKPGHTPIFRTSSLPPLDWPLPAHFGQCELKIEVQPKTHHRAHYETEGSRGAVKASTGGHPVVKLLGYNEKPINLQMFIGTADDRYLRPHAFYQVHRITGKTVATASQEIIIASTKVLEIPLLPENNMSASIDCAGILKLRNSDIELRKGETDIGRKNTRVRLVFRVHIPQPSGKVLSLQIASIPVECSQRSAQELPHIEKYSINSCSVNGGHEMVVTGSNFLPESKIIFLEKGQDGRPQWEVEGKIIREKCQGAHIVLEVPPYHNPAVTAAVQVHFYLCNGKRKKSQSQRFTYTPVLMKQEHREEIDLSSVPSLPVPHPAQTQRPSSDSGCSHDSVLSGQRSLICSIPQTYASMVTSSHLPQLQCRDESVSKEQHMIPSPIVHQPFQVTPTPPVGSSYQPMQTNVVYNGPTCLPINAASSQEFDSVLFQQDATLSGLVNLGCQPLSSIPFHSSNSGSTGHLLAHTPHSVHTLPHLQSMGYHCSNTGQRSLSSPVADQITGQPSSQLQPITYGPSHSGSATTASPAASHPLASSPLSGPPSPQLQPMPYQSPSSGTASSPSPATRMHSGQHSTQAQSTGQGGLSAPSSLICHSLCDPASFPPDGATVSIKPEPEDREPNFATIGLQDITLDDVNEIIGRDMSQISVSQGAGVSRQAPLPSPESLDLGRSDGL
Sequence of UniProt O14524 (O14524 whole entry, looked up): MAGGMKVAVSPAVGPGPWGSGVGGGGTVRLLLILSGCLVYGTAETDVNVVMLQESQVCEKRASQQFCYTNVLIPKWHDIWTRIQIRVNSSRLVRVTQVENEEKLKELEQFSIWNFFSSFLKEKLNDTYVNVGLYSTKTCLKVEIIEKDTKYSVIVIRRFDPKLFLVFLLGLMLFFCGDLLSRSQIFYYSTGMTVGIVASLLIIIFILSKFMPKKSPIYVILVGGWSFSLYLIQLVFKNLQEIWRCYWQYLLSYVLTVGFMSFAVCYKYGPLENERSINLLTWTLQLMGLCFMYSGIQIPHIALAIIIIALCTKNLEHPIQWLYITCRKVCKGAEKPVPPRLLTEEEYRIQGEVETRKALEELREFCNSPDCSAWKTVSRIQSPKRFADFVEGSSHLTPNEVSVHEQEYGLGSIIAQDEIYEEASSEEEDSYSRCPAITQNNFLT
Sequence of UniProt Q9HCE1 (Q9HCE1 whole entry, looked up): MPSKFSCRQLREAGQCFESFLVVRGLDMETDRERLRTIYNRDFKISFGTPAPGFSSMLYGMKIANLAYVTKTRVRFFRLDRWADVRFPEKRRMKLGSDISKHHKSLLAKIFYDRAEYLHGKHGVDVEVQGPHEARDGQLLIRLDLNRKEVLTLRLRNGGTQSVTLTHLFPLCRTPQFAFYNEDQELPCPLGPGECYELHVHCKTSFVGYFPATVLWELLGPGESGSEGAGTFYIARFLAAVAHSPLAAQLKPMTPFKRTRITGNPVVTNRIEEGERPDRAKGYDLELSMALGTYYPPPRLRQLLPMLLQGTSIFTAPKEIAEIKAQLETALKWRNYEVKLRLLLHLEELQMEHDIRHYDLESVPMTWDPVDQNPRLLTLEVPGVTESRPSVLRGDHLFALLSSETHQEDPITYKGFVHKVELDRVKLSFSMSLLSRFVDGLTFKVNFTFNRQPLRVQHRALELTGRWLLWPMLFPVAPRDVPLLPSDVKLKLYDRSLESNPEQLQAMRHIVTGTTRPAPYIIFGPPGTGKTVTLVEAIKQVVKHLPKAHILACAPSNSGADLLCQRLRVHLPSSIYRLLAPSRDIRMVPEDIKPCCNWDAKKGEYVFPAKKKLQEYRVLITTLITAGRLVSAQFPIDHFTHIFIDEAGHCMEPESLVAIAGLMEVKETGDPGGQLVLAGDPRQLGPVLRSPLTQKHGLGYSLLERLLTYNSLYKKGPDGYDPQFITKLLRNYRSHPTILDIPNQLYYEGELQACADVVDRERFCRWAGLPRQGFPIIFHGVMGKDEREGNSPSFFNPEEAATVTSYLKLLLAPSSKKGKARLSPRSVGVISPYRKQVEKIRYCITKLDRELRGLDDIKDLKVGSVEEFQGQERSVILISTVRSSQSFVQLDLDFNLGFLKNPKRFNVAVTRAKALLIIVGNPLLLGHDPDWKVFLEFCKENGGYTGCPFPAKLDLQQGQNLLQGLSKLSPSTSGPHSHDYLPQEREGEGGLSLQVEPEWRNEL
Sequence of UniProt Q9UMY1 (Q9UMY1 whole entry, looked up): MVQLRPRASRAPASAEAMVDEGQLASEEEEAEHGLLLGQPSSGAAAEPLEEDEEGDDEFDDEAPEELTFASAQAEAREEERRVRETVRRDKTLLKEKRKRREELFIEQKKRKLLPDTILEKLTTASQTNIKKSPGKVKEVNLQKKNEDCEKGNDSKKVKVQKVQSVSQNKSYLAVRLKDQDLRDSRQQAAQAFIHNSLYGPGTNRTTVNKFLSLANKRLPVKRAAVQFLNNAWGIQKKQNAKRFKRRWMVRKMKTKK
Sequence of UniProt P22059 (P22059 whole entry, looked up): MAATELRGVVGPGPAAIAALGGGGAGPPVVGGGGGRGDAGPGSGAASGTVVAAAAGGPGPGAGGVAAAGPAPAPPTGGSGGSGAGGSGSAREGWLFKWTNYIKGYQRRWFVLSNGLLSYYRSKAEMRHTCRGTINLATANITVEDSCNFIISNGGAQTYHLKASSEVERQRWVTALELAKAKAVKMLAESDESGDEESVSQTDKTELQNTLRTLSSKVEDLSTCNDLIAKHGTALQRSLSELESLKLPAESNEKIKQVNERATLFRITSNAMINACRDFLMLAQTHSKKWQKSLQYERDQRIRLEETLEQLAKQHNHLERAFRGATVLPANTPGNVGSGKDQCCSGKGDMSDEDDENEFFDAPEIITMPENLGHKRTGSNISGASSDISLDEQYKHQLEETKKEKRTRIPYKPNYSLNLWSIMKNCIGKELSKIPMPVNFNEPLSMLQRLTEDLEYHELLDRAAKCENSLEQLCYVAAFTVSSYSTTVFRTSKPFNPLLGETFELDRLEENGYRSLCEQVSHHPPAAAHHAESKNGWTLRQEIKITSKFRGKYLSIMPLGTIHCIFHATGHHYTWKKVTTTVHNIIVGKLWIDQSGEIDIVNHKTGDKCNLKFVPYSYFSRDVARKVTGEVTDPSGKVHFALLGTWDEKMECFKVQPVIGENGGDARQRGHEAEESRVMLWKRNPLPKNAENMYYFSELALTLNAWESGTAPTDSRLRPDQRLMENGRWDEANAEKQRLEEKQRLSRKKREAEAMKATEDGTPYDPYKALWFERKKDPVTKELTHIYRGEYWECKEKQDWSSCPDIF
Sequence of UniProt Q9BRA0 (Q9BRA0 whole entry, looked up): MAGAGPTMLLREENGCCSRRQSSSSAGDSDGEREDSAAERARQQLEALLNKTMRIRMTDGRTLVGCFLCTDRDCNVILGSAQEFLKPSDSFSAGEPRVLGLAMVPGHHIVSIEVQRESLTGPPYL

Target	log2 fold change [1]	log2 fold change (crizotinib)	log2 fold change [2]	log2 fold change [3]	log2 fold change (duvelisib)	log2 fold change (gandotinib)	log2 fold change (tozasertib)	log2 fold change [4]	log2 fold change (doramapimod)	log2 fold change (ispinesib)
NISCH (UniProt Q9Y2I1)	-0.026	-0.284	0.035	0.047	-0.363	-0.4	0.006	0.126	0.054	-0.408 (active)
NELFB isoform 2 (UniProt Q8WX92)	0.059	0.019	0.087	-0.08	0.088	-0.093	0.033	0.086	-0.087	0.042
MRPS5 (UniProt P82675)	0.123	-0.061	0.125	0.169	0.016	-0.08	-0.065	0.131	0.071	-0.451 (active)
NFATC3 (UniProt Q12968)	-0.06	-0.179	0.014	-0.04	-0.012	-0.161	-0.039	0.091	0.066	0.256
NT5DC1 (UniProt Q5TFE4)	0.045	0.071	0.046	-0.052	0.05	0.019	0.004	-0.038	-0.018	0.037
NME1 isoform 2 (UniProt P15531)	0.013	0.012	0.161	0.01	0.38	-0.144	-0.07	0.195	-0.015	0
NAGPA (UniProt Q9UK23)	0.017	0.178	-0.078	-0.014	0.067	0.024	-0.094	-0.079	0.072	
NFX1 (UniProt Q12986)	-0.024	-0.232	-0.315	0.09	0.172	0.21	-0.008	-0.164	0.293	-0.202
NELFA (UniProt Q9H3P2)	-0.01	0.082	0.198	-0.011	0.118	0.004	0.142	0.234	-0.014	-0.068
NAA38 isoform 2 (UniProt Q9BRA0)	0.012	-0.052	0.099	0.018	0.124	-0.004	-0.013	0.015	-0.02	-0.064
PACRGL (UniProt Q8N7B6)	-0.074									
NOL7 (UniProt Q9UMY1)	-0.054	0.065	-0.661	0.415	-0.201	0.124	-0.001	0.003	0.187	-0.052
MRPS31 (UniProt Q92665)	0.063	0.024	0.027	0.199	0.005	0.121	-0.015	0.073	0	-0.28 (active)
NNMT (UniProt P40261)	0.039	-0.08	0.085	-0.06	0.06	-0.002	-0.007	-0.09	0	
OXA1L (UniProt Q15070)	-0.042	-0.064	0.004	-0.018	0.021	0.012	0.005	0.018	-0.01	-0.1
NUDT21 (UniProt O43809)	-0.054	0.039	-0.031	-0.209 (active)	-0.01	-0.059	0.013	0.039	0.007	0.116
NFATC2IP (UniProt Q8NCF5)	0.014	0.023	0.195	-0.009	0.121	0.011	0.03	0.045	-0.03	0.024
NEU3 isoform 2 (UniProt Q9UQ49)	0.062									
MUL1 (UniProt Q969V5)	-0.023	0.038	0.078	-0.006	-0.042	-0.018	0.083	-0.02	0.056	-0.01
MND1 (UniProt Q9BWT6)	0	-0.217	0.005	0.018	0.016	-0.076	-0.152	-0.024	0.009	-0.184
OSBP (UniProt P22059)	-0.015	0.057	0.025	-0.043	0.074	-0.025	-0.009	0.016	-0.028	0.216 (active)
NEMP1 (UniProt O14524)	-0.058	-0.121	-0.035	0.011	0.013	-0.1	-0.004	-0.014	0.032	-0.354 (active)
NIPSNAP2 (UniProt C9J7B1)	0									
MPHOSPH10 (UniProt O00566)	-0.083	0.026	-0.25	0.353	-0.047	0.189	0.016	-0.046	0.049	-0.023
MKRN2 (UniProt Q9H000)	-0.035	-0.094	-0.077	0.117	-0.111	0.221	0.085	0.076	-0.005	-0.161
NRF1 isoform 4 (UniProt Q16656)	0.03	0.071	0.275	-0.107	0.053	-0.125	0.074	0.017	-0.003	-0.004
NOP56 (UniProt O00567)	-0.101	-0.103	-0.338	0.285	-0.022	0.064	-0.043	0	0.178	0.162
NUMA1 (UniProt Q14980)	0.117	-0.001	-0.071	0.089	-0.073	-0.066	0.108	0.07	0.178	-0.089
NDFIP1 (UniProt Q9BT67)	0.349	-0.004	0.045	-0.167	0.039	0.052	0.046	0.08	-0.068	0.015
MOV10 (UniProt Q9HCE1)	-0.086	0.032	-0.258	0.254	-0.059	0.239	0.01	-0.023	0.103	-0.093
